The text below walks through data of PubChem BioAssay (NCI).

Compounds without any hit were thinned out: in the full panel of roughly 79,000, 15% have a hit. Values without a mark were called inactive. Activity calls are given as the source filed them. Cut-off read from the data, not from the text of the source: active = growth inhibition above about 70%; inactive = the rest. *1 amine or outer side, *2 acyl side, *3 side chain or, on linkers, in order; H or OH if unused. Where a SMILES comes first, the peptide text is derived from it. Bridges are numbered along the chain shown (N, C = ends). Roman numbers before positions name the chains, in order. [ ]: non-standard residue; d: D form. Actinocin(1to9) = Cc1c2oc3c(C)ccc(C(=O)[*:2])c3nc-2c(C(=O)[*:1])c(N)c1=O; NMeV = CN[CH](C(=O)O)C(C)C; Sar = CNCC(=O)O

A short description of the assay: NCI Yeast Anticancer Drug Screen. Data for the rad50 strain (AID 155).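 Note: 0% = growth of vehicle-only cultures of the same strain.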 The settings on record: S. cerevisiae rad50 strain growth inhibition; at 50.0 µM; stronger effect = higher value. How it is done: Growth inhibition of yeast strains with defined genetic alterations is measured as a screen for potential anti-cancer activity. Selected strains with alterations in DNA damage repair or cell cycle control were exposed to compounds and growth inhibition was measured relative to vehicle treated controls. The strain used in this assay is rad50
In the case of `O=C(Nc1cccc(S(=O)(=O)F)c1)c1cccc([N+](=O)[O-])c1`, the growth inhibition is 96.5% (active).

With `O=S1(F)=NP(N2CC2)(N2CC2)=NP(N2CC2)(N2CC2)=N1` (stereo not given), the growth inhibition was 22.6%.

For the molecule `Cc1ccc(C)c(NP(=O)(Nc2cc(C)ccc2C)N(CCCl)CCCl)c1`, the growth inhibition was 30.2%.

Consider `O=[As](O)(O)c1cccc(Cl)c1`, for which the growth inhibition is 9.3%.

In the case of `C1CCN2CC3CONC3C2C1` (stereo not given), the growth inhibition was -11.3%.

For `O=C(COc1ccc(Cl)c(Cl)c1)Nc1ccc[n+](Cc2ccc(S(=O)(=O)F)c(Cl)c2)c1`, the growth inhibition was 62%.

For the molecule `COc1ccc2c(c1)CC(CN1CCC3(CC1)C(=O)N(C)CN3c1ccccc1)O2` (stereo not given), the growth inhibition was -24.6%.

`CCCCCCCC(N)CC(=O)O` (stereo not given): the growth inhibition was -24.2%.

Consider `CN1CCC2(CC1)C(C#N)C(=O)NC(=O)C2C#N` (stereo not given), for which the growth inhibition was 19.8%.

Turning to `CN(N=O)C(=O)ON1C(=O)CCC1=O`, the growth inhibition is 9.65%.

As for `O=C(Oc1cc(Cl)c(S(=O)(=O)F)cc1Cl)c1ccc([N+](=O)[O-])cc1`, the growth inhibition was 78.2% (active).

In the case of `CO[C@H]1C[C@H](O[C@H]2CC[C@@]3(C)[C@H](CC[C@@H]4[C@@H]3CC[C@]3(C)[C@@H](C5=CC(=O)OC5)CC[C@]43O)C2)O[C@H](C)[C@H]1O`, the growth inhibition was 33.2%.

As for `CCN1C(=O)CC(=O)N(CC)C1=S`, the growth inhibition is 24.4%.

In the case of `Cc1ccccc1C(=O)[O][Pb]([CH3])([CH3])[CH3]`, the growth inhibition was 21.4%.

Turning to `C(=C\c1cccs1)/CN1CCC2CCC(C2)C1` (stereo not given), the growth inhibition is -3.25%.

Turning to `CCC[CH2][Sn]([CH2]CCC)([O]C(=O)CN)[O]C(=O)CN`, the growth inhibition was 29.9%.

For the molecule `COc1cc2c(cc1OC)C13CCN4CC5=CCOC6CC(=O)N2C1C6C5CC43O` (stereo not given), the growth inhibition is -13.9%.

Regarding `CN(CCC(=O)O)C1=Nc2ccc(Cl)cc2C(c2ccccc2)=[N+]([O-])C1`, the growth inhibition was 1.75%.

As for `CCNc1ccc([N+](=O)[O-])cc1[N+](=O)[O-]`, the growth inhibition was 11.3%.

Take `OC1NC2CC3NC(O)C(O)NC3CC2NC1O` (stereo not given): the growth inhibition was -16.6%.

For `CCNC1CCCCC1`, the growth inhibition is 26.3%.

With `O=C(c1ccccc1)C1CN(C2CCCC2)C1c1ccccc1` (stereo not given), the growth inhibition is -10.2%.

Take `OC(c1ccccc1)C(Cl)(Cl)Cl` (stereo not given): the growth inhibition was 17.1%.

`CC(C)CC(NC(=O)CF)C(=O)O` (stereo not given): the growth inhibition is 3.45%.

As for `Cc1ccc2[nH]c(=S)n(-c3cccc(C(F)(F)F)c3)c(=O)c2c1`, the growth inhibition was 17.8%.

Turning to `Nc1cc(S(=O)(=O)O)cc2cc(S(=O)(=O)O)c(N=Nc3ccc([As]=O)cc3)c(O)c12` (stereo not given), the growth inhibition was -11.1%.

Consider `COC(=O)CCc1ccc(NP(=O)(Oc2ccccc2)N(CCCl)CCCl)cc1` (stereo not given), for which the growth inhibition is 13.3%.

For the molecule `O=C(CN1C(=O)c2ccccc2C1=O)OCCNCCCl`, the growth inhibition is 98.2% (active).

Regarding `CC(=O)Cc1c[nH]c2ccccc12`, the growth inhibition is -25.2%.

On to `C[C@]12CCc3nonc3C1CC[C@@H]1C2CC[C@@]2(C)C1CC[C@@H]2O` (stereo not given in full), for which the growth inhibition was 3.65%.

Regarding `CCC(C)C1NC(=O)C(NC(=O)c2c3nc4c(C(=O)NC5C(=O)NC(C(C)C)C(=O)N6CCCC6C(=O)N(C)CC(=O)N(C)C(C(C)C)C(=O)OC5C)ccc(C)c4oc-3c(C)c(=O)c2N)C(C)OC(=O)C(C(C)C)N(C)C(=O)CN(C)C(=O)C2CCCN2C1=O` (stereo not given) (I: TIP[Sar][NMeV] / II: TVP[Sar][NMeV]; ester I:1-I:C, II:1-II:C; linker I:N-II:N via Actinocin(1to9); configuration not given here), the growth inhibition is 88% (active).

Consider `NC(Cc1ccc(O)c(O)c1)c1ccccc1` (stereo not given), for which the growth inhibition was -12.1%.

As for `CCOP(=O)(OCC)C(N)Cc1c[nH]c2ccccc12` (stereo not given), the growth inhibition was 13.9%.

Regarding `COc1cc(C2(C)CCCCC2)c(OC)cc1C1(C)CCCCC1`, the growth inhibition is -8.1%.

As to `CN1CCC(O)(c2ccccc2)C(C(O)c2ccccc2)C1` (stereo not given), the growth inhibition was 5.2%.

Turning to `C[N+](C)(C)CC1CCCC/C1=N\O` (stereo not given), the growth inhibition was 23.2%.

On to `N#CCCO`, for which the growth inhibition is -7.35%.

For `Nc1nc(N)c(N=Nc2ccc([As](=O)(O)O)c(O)c2)c(N)n1`, the growth inhibition was -4%.

On to `c1ccc(N=PNc2ccccc2)cc1` (stereo not given), for which the growth inhibition was -4.7%.

As to `CCC(Br)C(=O)OCCCl` (stereo not given), the growth inhibition was 12%.
